Records with an inconclusive call do not appear. Activity calls are given as the source filed them.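 The calls were made as follows, unless noted: active = response below a set limit, under 55% cells CD8-positive and vesicle-bound, and CD8 cells' 90th-percentile brightness under 279; inactive = the rest.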 Peptide text beside a SMILES is read from it. * marks the point of attachment. Boc = CC(C)(C)OC(=O)*; OBn = c1ccc(CO*)cc1
What was measured:
[1] = rapamycin-like changes in RPL19A-GFP expression – cell-based, S. cerevisiae, multiplex flow cytometry, primary screen (AID 1862; in the data active = percent of DMSO control GFP below about 86%;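 also: lower values mimic rapamycin by blocking the RPL19A rise seen in DMSO cells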); conditions: S. cerevisiae RPL19A-GFP strain, flow cytometry fluorescence, 3 h; at 10 µM; stronger effect = lower value
[2] = TOR pathway GLN3 branch reporter MEP2-GFP changes – S. cerevisiae, multiplex flow cytometry, primary screen (AID 1867;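 active = GFP response, as percent of the DMSO control, above the screen-wide mean plus 3 SD, about 139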;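 also: median GFP channel fluorescence of barcode-gated MEP2-GFP cells measured by flow cytometry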); conditions: S. cerevisiae MEP2-GFP strain, 3 h, at 10 µM, stronger effect = higher value, 100% means same as DMSO wells
[3] = TOR pathway RTG branch CIT2 reporter changes – S. cerevisiae, GFP fusion, multiplex flow cytometry, primary screen (AID 1870;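 active = percent response above a set limit, the screen-wide mean plus 3 SD, cut at about 130% in these data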;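 also: barcoded CIT2-GFP strain pooled with four other GFP strains with rapamycin as positive control; median GFP fluorescence per well over plate mean of DMSO wells so 100% = DMSO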); conditions: S. cerevisiae CIT2-GFP expression, 3 h, at 10 µM, stronger effect = higher value
[4] = TOR pathway LAP4-GFP level changes – S. cerevisiae, multiplex flow cytometry, primary screen (AID 1873;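 active = GFP signal, as percent of the solvent control, above the screen mean plus 3 SD, about 149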); conditions: S. cerevisiae LAP4-GFP expression, 3 h, at 10 µM, stronger effect = higher value
[5] = yeast AGP1-GFP level changes, GLN3 branch – cell-based, multiplex flow cytometry, S. cerevisiae, primary screen (AID 1887;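 active = GFP signal above the screen-wide mean plus 3 SD, that is over about 124.5% of the solvent control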;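 also: AGP1-GFP fusion strain of S. cerevisiae within a five-strain barcoded multiplex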); conditions: 3 h, at 10 µM, stronger effect = higher value
[6] = reduced mouse 2C T cell binding to pMHC/ICAM-1 vesicles – MLPCN validation set, flow cytometry, LFA-1/ICAM-1 modulator project, pilot screen (AID 2523); conditions: 2C mouse CD8+ T cells, at 7 µM, stronger effect = lower value; double positive events: measured here: CD8+/vesicle+ event percentage;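 as to vesicle binding response: mean PE anti-B7-1 fluorescence of CD8+ cells relative to row control; 100% = QL9-loaded vesicles with DMSO vehicle in the same plate row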
[7] = target: Integrin beta-1 (Homo sapiens) + Integrin alpha-4 (Homo sapiens) (UniProt P13612+P05556); assay: alpha4beta1 integrin LIBS antibody binding reduction – U937 cells, HUTS-21 mAb, flow cytometry, validation set, VLA-4 allosteric modulator project, pilot screen (AID 2674;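 active = inhibition above 50%, about 3 SD of the validation set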;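 also: antibody binding induced by the VLA-4 ligand LDV present at three times its Kd; 0% = LDV ligand with antibody and no compound and 100% = antibody without LDV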); conditions: HUTS-21 LIBS mAb binding, at 6.7 µM, stronger effect = higher value, binding induced by LDV ligand
[8] = calorie-restriction mimetic ROS inhibitors, yeast – validation compound set, pilot screen (AID 2706;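 active = superoxide response below 65% of plate, a cut near 3 SD across the whole screen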;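 also: yeast exposed to compound for one week at 30 degrees C before staining; 100% = mean of all compound wells on the same plate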); conditions: S. cerevisiae aging, superoxide DHE fluorescence; at 10 µM, stronger effect = lower value
[9] = target: Beta-adrenergic receptor kinase 1 (Homo sapiens) (UniProt P25098); assay: GRK2 binders displacing RNA aptamer, biochemical, validation, human GRK2, bead flow cytometry (AID 488806;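 active = aptamer binding inhibition above 30%, about 3 SD of noise from non-fluorescent compounds; inactive = inhibition at or below 30%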); conditions: bead-bound GRK2, FAM-aptamer displacement, at 10 µM, stronger effect = higher value
[10] = target: AP-2 complex subunit beta (Homo sapiens) (UniProt P63010); assay: beta-arrestin/AP2 interaction blockers – biochemical, validation set, GST-AP2 beads, flow cytometry, pilot screen (AID 504541;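 active = inhibition above 54%, about 3 SD of non-fluorescent compounds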;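 also: AP2 carries R879A mutation and is captured from E. coli lysate; bead-bound FITC arrestin peptide fluorescence measuring arrestin peptide binding to AP2; 0% = DMSO wells and 100% = excess unlabeled arrestin peptide control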); conditions: FITC arrestin peptide, at 10 µM, stronger effect = higher value, AP2 beta2 appendage fragment, R879A mutant
[11] = cytosolic pH regulators acting via V-ATPase – S. cerevisiae, pHLuorin, HTS validation (AID 504600; in the data active = response above about 15%;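 also: plate controls were DMSO for no effect and reference compound for full effect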); conditions: V-ATPase proton transport, at 10 µM, stronger effect = higher value
[12] = test system: anti-desmoglein-3 scFv antibody binding to human DSG3; assay: blockers of pathogenic pemphigus antibody–desmoglein-3 binding – biochemical, validation compound set, bead-based, flow cytometry, pilot screen (AID 588368;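 active = binding below the plate cutoff, the plate median minus 3 SD, with a reading above zero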;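 also: signal is the median channel fluorescence of bead-bound GFP antibody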); conditions: Protein G beads, DSG3-Fc, scFv-GFP binding, at 10 µM, stronger effect = lower value
[13] = Nile Red efflux blockade in pump-expressing yeast – validation compound set, multiplex, phenotypic, pilot screen (AID 588506;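 active = efflux inhibition above 0.42, the validation set average plus 4 SD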;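 also: Nile Red retained in cells so higher fluorescence means more efflux inhibition; 0 = negative control wells and 1 = enniatin B 25 µM full block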); conditions: S. cerevisiae pump-expressing triplex, Nile Red efflux flow cytometry; at 10 µM; stronger effect = higher value; the pumps come from Candida albicans
[14] = target: ATP-binding cassette sub-family B member 6 (Homo sapiens) (UniProt Q9NP58); assay: blockers of ABCB6-driven porphyrin uptake – K562-ABCB6 cells, flow cytometry, validation set, pilot screen (AID 588550;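 active = inhibition above the screen-wide mean plus 3 SD, about 51%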;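 also: 0% = DMSO wells and 100% = benzethonium chloride 70 µM positive control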); conditions: K562-ABCB6 porphyrin accumulation, 1 h, at 10 µM, stronger effect = higher value
[15] = AML differentiation inducers, ER-HoxA9 marrow cells – cell-based, GFP/MAC1 double positive, flow cytometry, validation set, primary screen (AID 588685;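 active = differentiation response of at least 50%, scaled between solvent and reference control, from cells with both markers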;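 also: compound exposure lasts four days before antibody staining and flow analysis; 0% = DMSO wells and 100% = 5 µM fulvestrant positive control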); conditions: stronger effect = higher value, normalized: vehicle 0, fulvestrant 100

Chain of Integrin beta-1 (Homo sapiens) + Integrin alpha-4 (Homo sapiens) (P05556 whole entry, looked up): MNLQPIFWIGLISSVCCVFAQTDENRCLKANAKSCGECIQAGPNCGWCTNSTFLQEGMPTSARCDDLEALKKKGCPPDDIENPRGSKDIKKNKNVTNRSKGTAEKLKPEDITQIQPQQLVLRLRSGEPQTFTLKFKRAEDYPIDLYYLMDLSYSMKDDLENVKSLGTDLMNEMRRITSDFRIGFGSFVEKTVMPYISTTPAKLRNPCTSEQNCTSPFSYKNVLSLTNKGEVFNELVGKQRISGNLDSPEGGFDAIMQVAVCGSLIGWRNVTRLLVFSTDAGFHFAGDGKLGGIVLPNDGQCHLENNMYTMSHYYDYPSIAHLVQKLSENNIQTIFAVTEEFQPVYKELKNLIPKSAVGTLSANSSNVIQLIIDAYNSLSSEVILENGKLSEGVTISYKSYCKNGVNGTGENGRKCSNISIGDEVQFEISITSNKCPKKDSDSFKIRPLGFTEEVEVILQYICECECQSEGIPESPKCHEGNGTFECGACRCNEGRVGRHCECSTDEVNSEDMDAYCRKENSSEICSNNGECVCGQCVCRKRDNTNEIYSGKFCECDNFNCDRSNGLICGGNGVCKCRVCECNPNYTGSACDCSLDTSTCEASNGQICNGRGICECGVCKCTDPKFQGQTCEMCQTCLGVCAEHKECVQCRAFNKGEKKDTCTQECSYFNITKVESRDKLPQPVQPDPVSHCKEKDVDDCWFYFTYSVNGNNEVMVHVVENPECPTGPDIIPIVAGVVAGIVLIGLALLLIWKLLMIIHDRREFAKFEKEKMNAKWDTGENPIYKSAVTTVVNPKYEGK
Chain of Integrin beta-1 (Homo sapiens) + Integrin alpha-4 (Homo sapiens) (P13612 whole entry, looked up): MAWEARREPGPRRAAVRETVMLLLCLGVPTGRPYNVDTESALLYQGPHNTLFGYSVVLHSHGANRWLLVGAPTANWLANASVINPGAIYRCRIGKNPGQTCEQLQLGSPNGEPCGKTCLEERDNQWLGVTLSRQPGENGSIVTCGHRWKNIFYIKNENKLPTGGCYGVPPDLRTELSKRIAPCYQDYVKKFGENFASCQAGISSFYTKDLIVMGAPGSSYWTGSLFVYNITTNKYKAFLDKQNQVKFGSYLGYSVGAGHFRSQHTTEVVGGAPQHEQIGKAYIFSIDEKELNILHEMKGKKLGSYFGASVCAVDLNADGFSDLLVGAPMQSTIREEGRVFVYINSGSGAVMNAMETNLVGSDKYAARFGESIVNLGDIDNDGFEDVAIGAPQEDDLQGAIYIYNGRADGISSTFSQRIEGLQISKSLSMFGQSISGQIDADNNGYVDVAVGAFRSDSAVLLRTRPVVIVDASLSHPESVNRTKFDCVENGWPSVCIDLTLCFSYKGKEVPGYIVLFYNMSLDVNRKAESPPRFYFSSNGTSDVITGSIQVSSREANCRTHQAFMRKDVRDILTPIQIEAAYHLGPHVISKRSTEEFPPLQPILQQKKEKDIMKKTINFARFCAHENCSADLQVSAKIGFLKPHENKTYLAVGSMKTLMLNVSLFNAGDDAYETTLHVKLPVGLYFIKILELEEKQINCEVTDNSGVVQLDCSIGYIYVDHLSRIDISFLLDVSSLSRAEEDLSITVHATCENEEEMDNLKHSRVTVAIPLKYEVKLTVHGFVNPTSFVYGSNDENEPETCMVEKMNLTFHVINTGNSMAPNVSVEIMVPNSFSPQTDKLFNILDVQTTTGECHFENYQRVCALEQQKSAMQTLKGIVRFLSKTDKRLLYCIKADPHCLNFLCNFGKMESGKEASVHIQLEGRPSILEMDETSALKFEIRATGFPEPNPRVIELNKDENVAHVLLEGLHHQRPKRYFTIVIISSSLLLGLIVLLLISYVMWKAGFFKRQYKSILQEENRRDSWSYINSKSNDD
Chain of Beta-adrenergic receptor kinase 1 (Homo sapiens) (P25098 whole entry, looked up): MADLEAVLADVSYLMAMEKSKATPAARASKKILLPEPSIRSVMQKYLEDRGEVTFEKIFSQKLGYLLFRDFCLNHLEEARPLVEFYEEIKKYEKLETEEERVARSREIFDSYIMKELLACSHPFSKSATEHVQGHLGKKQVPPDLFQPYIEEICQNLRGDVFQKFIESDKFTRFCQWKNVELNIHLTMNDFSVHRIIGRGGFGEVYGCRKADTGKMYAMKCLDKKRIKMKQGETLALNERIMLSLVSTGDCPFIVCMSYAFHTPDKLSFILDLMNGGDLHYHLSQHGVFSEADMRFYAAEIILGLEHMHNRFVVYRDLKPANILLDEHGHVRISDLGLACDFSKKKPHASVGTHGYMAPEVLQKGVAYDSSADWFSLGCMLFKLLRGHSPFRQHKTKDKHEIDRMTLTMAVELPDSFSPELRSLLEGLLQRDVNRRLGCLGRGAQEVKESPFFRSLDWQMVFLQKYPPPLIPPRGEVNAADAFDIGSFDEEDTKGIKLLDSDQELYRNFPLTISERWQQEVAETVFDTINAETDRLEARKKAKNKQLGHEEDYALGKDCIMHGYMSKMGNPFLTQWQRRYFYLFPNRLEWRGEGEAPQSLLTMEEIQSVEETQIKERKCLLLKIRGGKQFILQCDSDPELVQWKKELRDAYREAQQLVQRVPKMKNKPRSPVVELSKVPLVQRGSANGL
Chain of AP-2 complex subunit beta (Homo sapiens) (P63010 whole entry, looked up, the tested form may be a part, one chain of several): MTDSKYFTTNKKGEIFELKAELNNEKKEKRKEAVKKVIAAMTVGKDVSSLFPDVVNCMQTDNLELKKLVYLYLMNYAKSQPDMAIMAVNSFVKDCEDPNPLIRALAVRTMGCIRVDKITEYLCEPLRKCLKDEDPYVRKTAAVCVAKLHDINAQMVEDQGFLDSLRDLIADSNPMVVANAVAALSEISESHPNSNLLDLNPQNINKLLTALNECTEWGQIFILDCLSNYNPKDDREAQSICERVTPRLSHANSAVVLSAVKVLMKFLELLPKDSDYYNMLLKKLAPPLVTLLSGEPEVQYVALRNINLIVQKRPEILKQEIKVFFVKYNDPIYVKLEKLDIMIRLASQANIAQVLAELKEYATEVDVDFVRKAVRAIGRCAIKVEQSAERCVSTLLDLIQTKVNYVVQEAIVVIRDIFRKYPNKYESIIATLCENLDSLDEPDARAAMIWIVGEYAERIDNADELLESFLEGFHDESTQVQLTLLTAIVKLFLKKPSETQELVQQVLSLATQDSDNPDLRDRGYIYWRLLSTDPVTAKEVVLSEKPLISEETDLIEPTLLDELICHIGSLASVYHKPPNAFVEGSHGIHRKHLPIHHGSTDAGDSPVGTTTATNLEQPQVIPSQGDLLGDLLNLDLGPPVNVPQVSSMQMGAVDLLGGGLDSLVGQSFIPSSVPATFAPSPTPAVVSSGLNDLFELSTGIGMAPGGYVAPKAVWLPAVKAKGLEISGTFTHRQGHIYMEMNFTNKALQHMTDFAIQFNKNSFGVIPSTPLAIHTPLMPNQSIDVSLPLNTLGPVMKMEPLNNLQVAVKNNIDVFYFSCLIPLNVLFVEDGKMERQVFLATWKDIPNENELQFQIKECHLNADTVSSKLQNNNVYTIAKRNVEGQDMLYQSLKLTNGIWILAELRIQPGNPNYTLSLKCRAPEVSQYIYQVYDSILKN
Chain of ATP-binding cassette sub-family B member 6 (Homo sapiens) (Q9NP58 whole entry, looked up): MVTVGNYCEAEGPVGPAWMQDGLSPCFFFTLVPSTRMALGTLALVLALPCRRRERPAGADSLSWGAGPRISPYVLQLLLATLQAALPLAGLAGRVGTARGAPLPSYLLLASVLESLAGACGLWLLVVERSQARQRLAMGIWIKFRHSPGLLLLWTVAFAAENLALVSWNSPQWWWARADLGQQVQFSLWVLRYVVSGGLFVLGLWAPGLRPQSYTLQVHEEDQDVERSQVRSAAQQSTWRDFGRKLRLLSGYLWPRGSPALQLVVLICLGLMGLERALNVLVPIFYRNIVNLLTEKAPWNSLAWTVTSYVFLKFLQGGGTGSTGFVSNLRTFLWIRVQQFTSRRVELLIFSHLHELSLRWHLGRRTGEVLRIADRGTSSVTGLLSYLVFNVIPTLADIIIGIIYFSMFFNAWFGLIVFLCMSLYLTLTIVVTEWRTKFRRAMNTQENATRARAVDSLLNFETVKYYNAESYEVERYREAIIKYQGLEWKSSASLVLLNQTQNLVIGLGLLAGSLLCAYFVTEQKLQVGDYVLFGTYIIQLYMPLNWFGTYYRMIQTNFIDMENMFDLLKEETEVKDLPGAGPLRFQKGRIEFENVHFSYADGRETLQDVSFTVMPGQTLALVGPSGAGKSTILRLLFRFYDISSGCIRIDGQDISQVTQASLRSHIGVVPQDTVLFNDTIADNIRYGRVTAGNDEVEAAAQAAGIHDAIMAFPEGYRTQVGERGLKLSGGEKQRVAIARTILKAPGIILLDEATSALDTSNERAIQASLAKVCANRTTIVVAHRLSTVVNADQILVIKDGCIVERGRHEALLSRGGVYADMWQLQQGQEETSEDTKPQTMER

COc1ccc2c(c1)c(CC(=O)O)c(C)n2C(=O)c1ccc(Cl)cc1
inactive: percent of DMSO control GFP [1] 105% | GFP response vs DMSO [2] 96.9% | percent response of DMSO control [3] 109% | GFP response vs DMSO [4] 101% | GFP response, % of DMSO [5] 92.5% | vesicle binding response [6] 173% | inhibition [7] -25.4% | superoxide response (% of plate) [8] 109% | aptamer binding inhibition [9] 1% | inhibition [10] -6.1% | response [11] 9.1% | binding (% of control) [12] 102% | efflux inhibition (fraction of control) [13] -0.01 | inhibition [14] 10% | differentiation response [15] -13.1%
50%: double positive events [6]

COC(=O)C1=C(C)NC(C)=C(C(=O)OC)C1c1ccccc1[N+](=O)[O-]
inactive: percent of DMSO control GFP [1] 102% | GFP response vs DMSO [2] 104% | percent response of DMSO control [3] 102% | GFP response vs DMSO [4] 108% | GFP response, % of DMSO [5] 94.6% | vesicle binding response [6] 186% | inhibition [7] 5.36% | superoxide response (% of plate) [8] 93.7% | aptamer binding inhibition [9] -2% | inhibition [10] 34.7% | response [11] -7.73% | binding (% of control) [12] 104% | efflux inhibition (fraction of control) [13] -0.39 | inhibition [14] 12% | differentiation response [15] -8.27%
53.9%: double positive events [6]

CN(CCc1cnn(C)c1)Cc1nc(CC2CC2)no1
inactive: percent of DMSO control GFP [1] 101% | GFP response vs DMSO [2] 101% | percent response of DMSO control [3] 110% | GFP response vs DMSO [4] 105% | GFP response, % of DMSO [5] 105% | vesicle binding response [6] 194% | inhibition [7] -11.4% | superoxide response (% of plate) [8] 106% | aptamer binding inhibition [9] 2% | inhibition [10] 23.6% | response [11] -2.33% | binding (% of control) [12] 104% | efflux inhibition (fraction of control) [13] -0.16 | inhibition [14] 8% | differentiation response [15] -9.89%
58.1%: double positive events [6]

CC(=O)Oc1cc(C(C)C)c(OCCN(C)C)cc1C
inactive: percent of DMSO control GFP [1] 103% | GFP response vs DMSO [2] 104% | percent response of DMSO control [3] 94.9% | GFP response vs DMSO [4] 97.4% | GFP response, % of DMSO [5] 99.9% | vesicle binding response [6] 152% | inhibition [7] -0.24% | superoxide response (% of plate) [8] 106% | aptamer binding inhibition [9] 6% | inhibition [10] -9.83% | response [11] 8.27% | binding (% of control) [12] 95.2% | efflux inhibition (fraction of control) [13] 0.1 | inhibition [14] 10% | differentiation response [15] 19.2%
52.8%: double positive events [6]

CC(C)CC(NC(=O)C(NC(=O)OC(C)(C)C)C(C)C)C(=O)NC(CCC(=O)OCc1ccccc1)C(N)=O (stereo not drawn) (Boc-Val-Leu-Glu(OBn)-NH2; configuration not given here)
65%: double positive events [6]
inactive: percent of DMSO control GFP [1] 99.6% | GFP response vs DMSO [2] 98.9% | percent response of DMSO control [3] 95.9% | GFP response vs DMSO [4] 84.3% | GFP response, % of DMSO [5] 93.1% | vesicle binding response [6] 186% | inhibition [7] 3.49% | superoxide response (% of plate) [8] 94.3% | aptamer binding inhibition [9] 0% | inhibition [10] 2.78% | response [11] -7.35% | binding (% of control) [12] 101% | efflux inhibition (fraction of control) [13] 0.41 | inhibition [14] 11% | differentiation response [15] 22.4%

CC1=CC2(O)OCCN(CCO)C2=CC1=O (stereo not given)
56.9%: double positive events [6]
inactive: percent of DMSO control GFP [1] 103% | GFP response vs DMSO [2] 102% | percent response of DMSO control [3] 101% | GFP response vs DMSO [4] 93.3% | GFP response, % of DMSO [5] 97.9% | vesicle binding response [6] 162% | inhibition [7] -12.4% | superoxide response (% of plate) [8] 103% | aptamer binding inhibition [9] 2% | inhibition [10] -3.8% | response [11] -1.28% | binding (% of control) [12] 102% | efflux inhibition (fraction of control) [13] 0.29 | inhibition [14] 7% | differentiation response [15] 3.03%

Cc1nc(C)c(C)nc1C
inactive: percent of DMSO control GFP [1] 101% | GFP response vs DMSO [2] 101% | percent response of DMSO control [3] 102% | GFP response vs DMSO [4] 100% | GFP response, % of DMSO [5] 103% | vesicle binding response [6] 132% | inhibition [7] 12.8% | superoxide response (% of plate) [8] 104% | aptamer binding inhibition [9] -3% | inhibition [10] 31.6% | response [11] -7.78% | binding (% of control) [12] 103% | efflux inhibition (fraction of control) [13] 0.25 | inhibition [14] 8% | differentiation response [15] 3.03%
64.7%: double positive events [6]

CN(C)CCC(c1ccc(Br)cc1)c1ccccn1 (stereo not given)
56.9%: double positive events [6]
inactive: percent of DMSO control GFP [1] 103% | GFP response vs DMSO [2] 101% | percent response of DMSO control [3] 94.9% | GFP response vs DMSO [4] 97.4% | GFP response, % of DMSO [5] 100% | vesicle binding response [6] 182% | inhibition [7] 36.1% | superoxide response (% of plate) [8] 106% | aptamer binding inhibition [9] 2% | inhibition [10] -4.8% | response [11] 2.41% | binding (% of control) [12] 103% | efflux inhibition (fraction of control) [13] 0.18 | inhibition [14] 12% | differentiation response [15] -1.82%

Cc1ccc2c(c1)C(O)(c1c(C)[nH]c3ccccc13)C(=O)N2 (stereo not given)
inactive: percent of DMSO control GFP [1] 98.6% | GFP response vs DMSO [2] 97.9% | percent response of DMSO control [3] 106% | GFP response vs DMSO [4] 96.4% | GFP response, % of DMSO [5] 90.1% | vesicle binding response [6] 259% | inhibition [7] -4.9% | superoxide response (% of plate) [8] 98.1% | aptamer binding inhibition [9] -1% | inhibition [10] -11.2% | response [11] -5.66% | binding (% of control) [12] 102% | efflux inhibition (fraction of control) [13] 0.1 | inhibition [14] 5% | differentiation response [15] -34.1%
57.8%: double positive events [6]

O=C(O)CCSc1nc2ccccc2s1
49.5%: double positive events [6]
active: efflux inhibition (fraction of control) [13] 0.44
inactive: percent of DMSO control GFP [1] 104% | GFP response vs DMSO [2] 99.9% | percent response of DMSO control [3] 102% | GFP response vs DMSO [4] 106% | GFP response, % of DMSO [5] 95.8% | vesicle binding response [6] 183% | inhibition [7] -9.57% | superoxide response (% of plate) [8] 115% | aptamer binding inhibition [9] 7% | inhibition [10] -3.62% | response [11] -1.68% | binding (% of control) [12] 101% | inhibition [14] 8% | differentiation response [15] 17.6%
